# Measurements: PubChem BioAssay AID894 (National Center for Advancing Translational Sciences (NCATS), 2007)
# Among all 150,000 compounds or so, about 6,500 (4.3%) were called active. Another 12% or so got no clear call; they are omitted. This is one part of a sample in which actives are shown more often than they occur. Unmarked numbers belong to inactive results. The call rests on the fitted dose curve; in most records, active means well fitted inhibition curve with a large enough effect (not every such curve was filed as active); inconclusive means small, poorly fitted or top-dose-only effect, or another doubt; inactive means no such curve, though single readings can be large or run the other way.
# Molecular target: 15-hydroxyprostaglandin dehydrogenase [NAD(+)] (Homo sapiens) (UniProt P15428)
# Sequence (P15428 whole entry, looked up): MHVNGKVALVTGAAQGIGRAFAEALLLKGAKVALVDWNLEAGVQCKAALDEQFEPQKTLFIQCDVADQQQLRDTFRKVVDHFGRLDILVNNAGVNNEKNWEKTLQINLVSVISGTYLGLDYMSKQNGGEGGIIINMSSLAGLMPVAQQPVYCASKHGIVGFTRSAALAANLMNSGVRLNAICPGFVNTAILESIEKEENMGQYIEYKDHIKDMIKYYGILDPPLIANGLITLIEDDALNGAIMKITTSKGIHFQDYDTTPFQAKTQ
# Experiment: qHTS Assay for Inhibitors of HPGD (15-Hydroxyprostaglandin Dehydrogenase)
# Conditions: purified HPGD, NADH fluorescence kinetic, PGE2 substrate; activity change, negative = inhibition: stronger effect = lower value
# Procedure, shortened: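 20 nM HPGD preincubated 15 min at room temperature with compound in 50 mM Tris-HCl pH 8, 0.01% Tween 20. Started with 1 mM NAD+ and 30 uM prostaglandin E2; NADH fluorescence (360/450 nm) read 5 times over 30-s intervals, last minus first.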
# On the % scale 0 is the no-effect control and ±100 the full control effect; potency means the concentration at half of the fitted maximal effect.
SMILES,"activity change, negative = inhibition",Potency
C=CCSC1=C(C#N)C(c2cc(Br)c(O)c(OC)c2)CC(=O)N1 (stereo not drawn),–,17.8 µM (active)
CCOc1ccc(S(=O)(=O)N(CC(=O)NCC(F)(F)F)Cc2ccco2)cc1,-11.9%,–
COc1cccc(NC(=S)NC(=O)c2c(Cl)c(C)nn2C)c1,-18.7%,–
N=c1n(CCc2ccccc2)c2ccccc2n1Cc1ccccc1F,-8.4%,–
Cc1sc2nc(CC(N)=O)[nH]c(=O)c2c1-c1ccccc1,1.92%,–
CNC(=O)/C(C#N)=C/c1c(F)cccc1Cl,-9.42%,–
CCOC(=O)c1nnn(-c2nc(OC)nc(N(C)C)n2)c1-c1ccccc1,-1.76%,–
CC1CCc2sc(C(=O)N/N=C/C3CCCCC3)cc2C1 (stereo not drawn),-7.97%,–
CCOC(=O)C1=C(C)Nc2sc(C(=O)c3ccc(Br)cc3)c(N)c2C1c1ccc(C(=O)OC)cc1 (stereo not drawn),-7.23%,–
COc1ccc(N2CCN(C(=O)CSc3ncnc4c3cnn4-c3ccc(OC)cc3)CC2)cc1,-8.74%,–
CN(CC(=O)NC1CCCCC1)S(=O)(=O)c1ccc(Br)s1,-1.92%,–
Cc1ccc(-n2c(C)cc(C(=O)CSc3nnc4ccccn34)c2C)cc1,-16.1%,–
CC(=O)c1c(C)[nH]c(C(=O)OCC(=O)Nc2cc(S(=O)(=O)N3CCCCC3)ccc2C)c1C,-12.5%,–
COc1ccc(C(CCN(Cc2ccc(OC)c(OC)c2)C(=O)CCl)c2ccccc2)cc1 (stereo not drawn),–,10 µM (active)
O=C(CSc1nnc(-c2cccs2)n1-c1ccccc1)NCc1ccco1,-2.44%,–
CCCCOc1ccc(C(=O)NCc2ccncc2)cc1,-5.73%,–
COc1ccc(C(=O)c2c(C)oc3cc([N+](=O)[O-])c(O)c([N+](=O)[O-])c23)cc1,–,14.1 µM (active)
COc1ccc(C2CC(c3ccccc3)=NN2C(=O)CSc2nccc(=O)[nH]2)cc1 (stereo not drawn),-5.74%,–
O=C(CCCCCNC(=O)c1ccccc1)N/N=C/c1ccccc1,-2.21%,–
COC(=O)C1=C(C(=O)OC)[C@@H]2Nc3ccccc3[C@@]23C[C@@H](C(=O)OC)N(S(=O)(=O)c2ccc([N+](=O)[O-])cc2)C3=N1,-10.9%,–

SMILES,"activity change, negative = inhibition",Potency
Cc1ccc(C(=O)OCc2nc(N)nc(Nc3ccccc3C)n2)cc1,-0.25%,–
C=C/C1=C/Cc2ccccc2[C@H](C[N+](=O)[O-])C(C(=O)OC)(C(=O)OC)C1,-16.5%,–
N#Cc1cccc(CS(=O)(=O)c2nnnn2-c2cc(C(F)(F)F)cc(C(F)(F)F)c2)c1,-8.91%,–
O=C(C1CC1)N1CCN=C1SCc1ccc(Cl)cc1,-17.7%,–
CCOC(=O)C1=C(c2ccc(OC)cc2)C(=O)c2ccccc2C1=O,-6.53%,–
C=CCN1c2ccccc2[C@]23C[C@@H](C(=O)OC)N(S(=O)(=O)c4ccc([N+](=O)[O-])cc4)C2=NC(C(=O)OC)=C(C(=O)OC)[C@H]13,-18.4%,–
C/C(Cc1ccccc1)=N\NC(=O)CNC(=O)c1cccc(Br)c1,-6.55%,–
Cc1ccccc1Cn1nc(C)c(NC(=O)C(F)(F)F)c1C,0.212%,–
Cc1ccc(S(=O)(=O)N(CC(=O)Nc2cccc([N+](=O)[O-])c2)Cc2ccc(Cl)cc2)cc1,-3.74%,–
CCNc1nc(-c2cc3ccccc3o2)cs1,-4.63%,–
COc1ccc(C(C[N+](=O)[O-])n2nc(C)cc2C)cc1 (stereo not drawn),–,31.6 µM (active)
O=C(NC(Nc1nc2ccc([N+](=O)[O-])cc2s1)(C(F)(F)F)C(F)(F)F)c1ccccc1,-5.24%,–
CCCCNC(=O)CSc1nc2ccc(NC(=O)CSc3nnc(N)s3)cc2s1,–,5.01 µM (active)
C=CC1=C2C=C(C3CC3)N(C(CO)CO)C=C2C(=O)C(C)(OC(=O)c2ccco2)C1=O (stereo not drawn),-2.61%,–
Cc1ccc(/C(N)=N/OC(=O)COc2ccc(Cl)c(C)c2)cc1,-14.6%,–
CC1CCCCN1CC(=O)NCc1ccc2c(c1)OCO2 (stereo not drawn),–,8.91 µM (active)
CCOC(=O)Cc1csc(NC(=O)CSc2ccc(Br)cc2)n1,-1.05%,–
CCc1ccc(NC(=O)C(C)OC(=O)/C=C/c2cccc([N+](=O)[O-])c2)cc1 (stereo not drawn),-2.79%,–
CCCCC(=O)Nc1ccc(C(=O)Nc2cc(C(F)(F)F)ccc2Cl)cc1,-6.97%,–
Cc1cc(C(=O)Nc2c(C)n(C)n(-c3ccccc3)c2=O)cs1,-6.25%,–

SMILES,"activity change, negative = inhibition",Potency
CC1CCCN(c2ccc(C(=O)NCCc3ccccc3)cn2)C1 (stereo not drawn),–,17.8 µM (active)
COc1cc(/C=N/O)ccc1OCc1ccc([N+](=O)[O-])cc1,-3.26%,–
CC1(C)CCc2nc(SCc3ccccc3)c(C#N)cc2C1,-11%,–
CCO/N=C(/C)c1c(O)cc(-c2ccccc2)n(-c2ccccc2)c1=O,-9.45%,–
C/C(=C/C(=O)N1CCN(C)CC1)C(=O)O,4.4%,–
Cc1ccnc(SCCn2c(Br)nc3c2c(=O)[nH]c(=O)n3C)n1,-9.47%,–
O=C(c1ccccc1-c1ccccc1)N1CCOCC1,-1.91%,–
COc1cc(/C=C/C(=O)N2c3ccccc3Sc3ccc(C(F)(F)F)cc32)cc(OC)c1OC,-14.1%,–
CCOC(=O)N1CCN(C(=O)C2CCN(Cc3ccc(OC)cc3OC)CC2)CC1,-11.3%,–
Cc1cccc(N2C(=O)SC(SC(=Nc3ccccc3)Nc3ccccc3)C2=O)c1 (stereo not drawn),–,14.1 µM (active)
CC(C)(C)C1CCc2c(sc3nc(SCC(N)=O)nc(N)c23)C1 (stereo not drawn),–,28.2 µM (active)
COC(=O)/C=C\C(=O)Nc1cccc([N+](=O)[O-])c1,–,3.16 µM (active)
Clc1ccccc1CSc1nnc(-c2ccco2)c(-c2ccco2)n1,–,12.6 µM (active)
O=C(NCCOc1ccccc1Cl)C(=O)Nc1ccccc1,-2.3%,–
O=C(/C(=C/c1cccc(Cl)c1)c1nc2ccccc2[nH]1)c1ccccc1,-17.6%,–
COCCNc1nc(N)c([N+](=O)[O-])c(NCCO)n1,-10.5%,–
COc1cc2c(cc1OC)C(=O)NCC(C)(C)O2,-19.2%,–
CCc1c(C)[nH]c(=S)c(C#N)c1C,–,35.5 µM (active)
